Fam108B inh = counter-screen for RBBP9 inhibitors: inhibitors of mouse Fam108B | recombinant Fam108B, FP-Rh probe fluorescence polarization | inhibition, % at 9.51 µM | actives 0.33% (n = 300,000) | AID 1947;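 active means inhibition above the screen mean inhibition plus 3 SD, computed separately per campaign, cut at about 18% in these data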;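 further: inhibitors lower polarization as less probe binds the enzyme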
pPAFAH FP inh = inhibitors of human plasma PAF acetylhydrolase (pPAFAH); Q13093; recombinant pPAFAH, FP-rhodamine probe fluorescence polarization; inhibition, % at 3.39 µM; actives 1.5% (n = 330,000); AID 463082;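 active means inhibition above the mean inhibition across the screen plus 3 SD, cut at about 25% in these data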;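 further: inhibitors block binding of the rhodamine activity-based probe so polarization drops; 0% = enzyme with DMSO and 100% = wells lacking pPAFAH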
PAD4 inh = blocks human protein arginine deiminase 4 | Q9UM07 | recombinant PAD4, RCA probe fluorescence polarization | inhibition, % at 6.36 µM | actives 0.41% (n = 330,000) | AID 485272;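 active means percent inhibition above a cutoff equal to the mean of all tested compounds plus 3 SD, cut at about 15% in these data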;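 further: 0% = PAD4 with RCA probe and DMSO and 100% = probe without PAD4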
Target sequence (Q9UM07 whole entry, looked up): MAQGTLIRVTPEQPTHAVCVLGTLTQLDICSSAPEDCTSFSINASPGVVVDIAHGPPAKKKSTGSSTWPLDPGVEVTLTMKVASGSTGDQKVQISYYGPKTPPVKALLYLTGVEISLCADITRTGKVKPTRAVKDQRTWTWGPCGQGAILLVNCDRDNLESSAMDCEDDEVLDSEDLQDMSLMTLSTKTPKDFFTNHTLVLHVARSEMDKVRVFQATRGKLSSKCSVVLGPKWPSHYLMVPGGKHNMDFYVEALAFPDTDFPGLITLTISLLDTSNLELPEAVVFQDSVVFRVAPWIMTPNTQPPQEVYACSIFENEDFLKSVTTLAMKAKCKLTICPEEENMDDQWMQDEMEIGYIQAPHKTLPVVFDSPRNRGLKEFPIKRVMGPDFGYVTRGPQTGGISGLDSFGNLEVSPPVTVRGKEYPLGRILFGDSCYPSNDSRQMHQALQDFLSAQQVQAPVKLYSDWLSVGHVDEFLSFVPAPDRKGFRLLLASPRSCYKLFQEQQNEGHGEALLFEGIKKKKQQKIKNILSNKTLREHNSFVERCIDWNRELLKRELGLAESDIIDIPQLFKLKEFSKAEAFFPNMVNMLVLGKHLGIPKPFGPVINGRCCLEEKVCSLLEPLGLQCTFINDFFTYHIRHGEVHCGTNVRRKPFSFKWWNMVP
GSTO1 counter = blocks human GSTO1 in RBBP9 counter-screen. recombinant GSTO1, activity-based probe fluorescence polarization. inhibition, % at 5.96 µM. actives 1.1% (n = 300,000);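 active means inhibition above the campaign mean inhibition plus 3 SD, cut at about 35% in these data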;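 further: 0% = GSTO1-1 with DMSO and 100% = wells lacking GSTO1-1 enzyme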
PME-1 inh = PME-1 (human) inhibition; AID 2130; actives 0.53% (n = 320,000); Q9Y570; recombinant PME-1, FP-Rh probe fluorescence polarization; inhibition, % at 5.9 µM;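 active means inhibition above the campaign mean of all compounds plus 3 SD, cut at about 26% in these data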;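 further: competitive labeling of PME-1 active site by serine hydrolase directed probe; 0% = PME-1 with DMSO and 100% = wells lacking PME-1 enzyme; inhibitors block probe labeling so polarization falls and inhibition rises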
Numbers without * were called inactive; . = not tested or not shown. Compounds with a hit are over-represented: about 2.3% of the library has one in this group of screens.

SMILES	Fam108B inh	pPAFAH FP inh	PAD4 inh	GSTO1 counter	PME-1 inh
CN(Cc1cccc(Cl)c1Cl)C(=O)CCNC(=O)c1ccco1	.	0	0	.	.
CCSc1nnnn1-c1ccccc1	1	3	-5	10	-3
Oc1ccc(C=Nc2ccc(N3CCOCC3)cc2)c(O)c1	2	26*	12	19	-2
CC(C)C[C@H](NC(=O)c1[nH]cnc1C(=O)N[C@@H](Cc1ccccc1)C(=O)OCc1ccccc1)C(=O)OCc1ccccc1	-17	10	1	1	-6
Cc1sc2nc(CN3CCCC3)nc(N3CCN(S(=O)(=O)c4cccc(F)c4)CC3)c2c1C	.	4	1	.	5
N/C(=N\OC(=O)c1ccccc1Cl)c1ccccc1	2	3	3	2	0
CC(=O)c1ccc(NC(=O)C(C)OC(=O)/C=C/c2ccco2)cc1 (centres undefined)	.	-3	0	.	.
COc1ccc(NS(=O)(=O)c2ccc(Cl)c(NC(=O)c3cccnc3Cl)c2)cc1	-1	30*	-1	16	-1
COc1cc(CNc2ccc(N3CCCC3)cc2)ccc1OCc1ccccc1	5	29*	-15	53*	5
COc1ccc2c(/C=N/Nc3ccc(C(=O)O)cc3)c[nH]c2c1	5	28*	-8	21	23
CCc1ccccc1NC(=O)C1CCCN(S(=O)(=O)c2ccc3c(c2)CC(C)N3C(C)=O)C1 (centres undefined)	4	3	0	1	4
O=C1CCN(CCc2ccccc2)CCN1CCSc1ccccc1	-1	31*	-1	0	-1
Cc1nc(-c2ccccc2)sc1C(=O)Nc1ccccc1F	5	8	-6	0	2
CN(CCC#N)S(=O)(=O)c1cc2c3c(c1)CCN3C(=O)CC2	-1	3	1	4	6
COc1ccc(Cl)cc1C(=O)NCC(=O)OCc1ccccc1	2	-5	-2	20	-7
CSc1ccccc1C(=O)NCCCn1ccnc1	-1	4	6	4	144*
O=C1S/C(=C\c2ccc(O)c([N+](=O)[O-])c2)C(=O)N1c1ccccc1Cl	11	34*	-3	-20	10
O=C(CCl)NCc1cc(-c2ccc(Cl)cc2)no1	1	-1	0	89*	0
Cn1c(SCC(=O)Nc2ccc3c(c2)n(C)c(=O)n3C)nnc1-c1ccncc1	1	-2	0	-2	0
Cc1ccccc1C(=O)N/N=C/c1ccc([N+](=O)[O-])s1	1	10	-2	26	0
O=C1C(=O)N(C2CCCC2)C(=O)N1Cc1c(F)cccc1Cl	-1	-2	0	-4	6
CCOC(=O)c1[nH]c2ccc(OCC)cc2c1CCCN1C(=O)c2ccccc2C1=O	0	1	-2	2	3
C/C(=N/Nc1nc(-c2ccccc2F)nc2ccccc12)c1ccccc1O	7	-2	-5	6	26*
Cc1sc(-n2c(C)cc(/C=C3\SC(=S)NC3=O)c2C)c(C#N)c1C	8	31*	-12	14	1
Cc1cccc(OCc2nnc(SCC(=O)O)n2-c2ccccc2)c1	-1	2	5	-1	1
SMILES	Fam108B inh	pPAFAH FP inh	PAD4 inh	GSTO1 counter	PME-1 inh
O=C(O)C1C2C=CC3(CN(C/C=C/c4ccccc4)C(=O)C13)O2 (centres undefined)	-3	31*	1	9	-3
CCOc1ccc(NC(=O)C(C)C(Cc2ccc(C)cc2)C(=O)O)cc1 (centres undefined)	-5	3	-2	-2	2
COc1ccccc1Cn1c(-c2ccccc2OC)nc2ccccc21	7	27*	4	-7	6
Cc1cccc(NC(=O)CN2C(=O)S/C(=C\c3ccc(O)c([N+](=O)[O-])c3)C2=O)c1	16	29*	-3	-13	33*
CCOC(=O)C1=C(CSc2nc3c(cc2C#N)CN(C)CC3)OC(N)=C(C#N)C1c1ccc(Cl)cc1 (centres undefined)	7	29*	-1	-11	4
Cc1ccc(C(=O)c2c(C)oc3c2C(=O)C(=O)c2ccccc2-3)cc1	12	26*	-13	31	1
CN(C)S(=O)(=O)c1ccc(N2CCCC2)c(C(=O)NCC2CCCCC2)c1	4	28*	-3	13	6
COc1ccc(OC)c(/C=N/NC(=O)CCc2ccc(O)c(O)c2)c1	6	17	3	36*	-7
O=C(NCc1ccc2c(c1)OCO2)c1cc2c(s1)CSC2	4	21	-7	-5	1
O=C(Oc1ccc(OC(=O)c2ccncc2)cc1)c1ccncc1	4	2	-5	35*	0
COC(=O)CNC(c1ccccc1)c1cc(C)ccc1NC(=O)CNC(=O)OCc1ccccc1 (centres undefined)	-2	30*	1	1	0
COc1ccccc1-n1c(=O)c(C#N)c(-c2ccc([N+](=O)[O-])cc2)c2cc(C(=O)c3cc(F)ccc3O)cnc21	-2	1	-4	-7	1
CN1/C(=C\C=O)C(C)(C)c2ccccc21	-7	-5	-27	-11	-27
COc1ccccc1NC(=O)CNC(c1ccccc1)c1ccccc1	-2	5	-1	3	-2
Nc1[nH]n2c(=O)cc(-c3ccccc3)nc2c1N=Nc1ccc(S(N)(=O)=O)cc1	17	20	-8	-3	-11
CC1(C)[C@H]2CC=C(CN3CCC(N4CCC(C(=O)N5CCCC5)CC4)CC3)[C@@H]1C2	2	-9	-5	5	-4
Cc1ccc(-n2nc3c(=O)n(CCCC(=O)NCC(C)c4ccccc4)nc(C)c3c2C)cc1 (centres undefined)	2	2	6	-9	1
CC(=O)N1CCN(c2ccc(OC[C@H]3CO[C@](Cn4ccnc4)(c4ccc(Cl)cc4Cl)O3)cc2)CC1	2	26*	-3	0	-5
N=C1/C(=C\c2ccc(SCc3ccccc3)o2)C(=O)N=C2SC(CC(=O)N3CCOCC3)=NN12	-7	30*	-4	-37	-14
CCc1nnc(NC(=O)c2sc3nc4c(cc3c2N)CCCCC4)s1	2	19	1	-14	28*
O=C(Oc1ccccc1)N1CCCC1	-2	-3	-1	2	-4
O=C(O)c1cccc(S(=O)(=O)Nc2ccc(N3CCCCC3)cc2)c1	.	27*	0	.	.
N#CC(C#N)=NNc1ccc(S(=O)(=O)N2CCCCC2)cc1	3	17	-6	21	28*
COc1ccc(C)cc1Nc1n[n+](-c2ccccc2)c(-c2ccc(N(C)C)cc2)s1	3	-4	-2	0	0
